The sample as a whole holds a higher share of hits than the screen did.
HDAC3 inhib: HDAC3 deacetylase inhibitors, primary screen, biochemical, fluorescence, cell-free homogeneous. Histone deacetylase 3 (Homo sapiens), O15379. 320,000 compounds, 0.15% hits. inhibition, % at 8.3 µM. AID 2718, 2010. recombinant HDAC3, fluorogenic peptide/trypsin coupled; in the data active means inhibition above about 26%, passing the limit was not always enough; inconclusive means no clear call, values can overlap the other calls
ALR inh: inhibitors of human ALR sulfhydryl oxidase, primary screen, biochemical, H2O2 detection, HRP-luminol luminescence, single point. inhibition, % (no concentration beside the values). 290,000 compounds, 3.8% hits. AID 485317, 2010. purified ALR, DTT oxidation. FAD-linked sulfhydryl oxidase ALR (Homo sapiens), P55789;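 active means mean replicate inhibition above about 79%, with every replicate also reaching it, limit read from the data; inconclusive means only one of the two criteria met; inactive means mean below limit and not every replicate reaching it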
GC-B act: human GC-B receptor activators, primary screen, HEK293 GC-B cells, cGMP TR-FRET, EC30 CNP | AID 1920062, 2024 | 0% at EC30 CNP, 100% saturating CNP | activation, % at 10 µM | 370,000 compounds, 0.11% hits;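 active means activation at 10 µM reaching about 35% in either raw or pattern-adjusted values, limit read from the data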
NPR1 activator: GC-A stimulated cGMP production enhancers – HEK293 GC-A cells, cGMP TR-FRET, EC30 ANP, primary screen; Atrial natriuretic peptide receptor 1 (Homo sapiens), P16066; 0% at EC30 ANP, 100% saturating ANP; activation, % at 10 µM; 370,000 compounds, 0.14% hits; in the data active means activation above about 40%
Target sequence (P16066 whole entry, looked up): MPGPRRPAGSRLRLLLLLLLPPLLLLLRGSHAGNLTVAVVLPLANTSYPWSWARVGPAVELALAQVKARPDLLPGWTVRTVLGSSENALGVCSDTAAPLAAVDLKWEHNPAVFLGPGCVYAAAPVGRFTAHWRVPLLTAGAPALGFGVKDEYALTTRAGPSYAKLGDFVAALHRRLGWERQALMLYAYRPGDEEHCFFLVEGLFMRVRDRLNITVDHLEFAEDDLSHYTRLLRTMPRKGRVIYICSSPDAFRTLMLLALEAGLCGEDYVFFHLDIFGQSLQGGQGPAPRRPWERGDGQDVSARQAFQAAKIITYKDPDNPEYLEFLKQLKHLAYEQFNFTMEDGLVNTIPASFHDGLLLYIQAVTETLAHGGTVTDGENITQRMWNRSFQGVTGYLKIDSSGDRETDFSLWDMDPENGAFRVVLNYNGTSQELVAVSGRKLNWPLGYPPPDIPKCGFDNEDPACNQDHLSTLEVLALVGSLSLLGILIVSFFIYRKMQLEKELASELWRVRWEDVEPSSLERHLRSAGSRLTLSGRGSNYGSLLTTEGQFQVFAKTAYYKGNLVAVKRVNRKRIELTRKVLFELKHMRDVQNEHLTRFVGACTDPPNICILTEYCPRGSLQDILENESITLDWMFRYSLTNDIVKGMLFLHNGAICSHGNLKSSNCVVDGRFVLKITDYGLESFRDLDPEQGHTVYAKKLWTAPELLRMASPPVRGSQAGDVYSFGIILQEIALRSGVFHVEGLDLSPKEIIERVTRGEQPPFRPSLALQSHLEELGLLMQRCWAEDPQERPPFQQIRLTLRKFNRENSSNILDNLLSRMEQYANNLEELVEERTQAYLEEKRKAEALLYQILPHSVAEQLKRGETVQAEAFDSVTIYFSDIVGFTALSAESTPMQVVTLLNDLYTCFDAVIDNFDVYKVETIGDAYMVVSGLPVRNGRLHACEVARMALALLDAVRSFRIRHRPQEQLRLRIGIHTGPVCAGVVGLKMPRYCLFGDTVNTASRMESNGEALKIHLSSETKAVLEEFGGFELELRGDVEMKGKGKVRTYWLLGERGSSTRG
Each line names hits and unclear results; the compound was inactive in the other large screens.

CCOc1ccccc1N1CCN(CC(=O)NC(C)c2ccccc2)CC1 (stereo not given)	none
CC(=O)c1cccc(-n2c(CCC(=O)O)ccc2-c2ccccc2)c1	none
CCOc1cc(/C=N/O)ccc1OS(=O)(=O)c1ccc(C)cc1	none
O=C(O)/C=C/C(=O)Nc1ccc(-c2ccccc2)cc1	ALR inh 98.2
O=C(c1ccc([N+](=O)[O-])cc1)N1CCN(c2cccc3[nH]ccc23)CC1	ALR inh 99
O=C(O)CCc1ccc(-c2cccs2)n1NC(=O)c1ccccc1Br	ALR inh 99
COC(=O)CSc1ccc2c(N)c(C(=O)OC)sc2c1	ALR inh 100
CC(C)c1ccc(NC2CCCN(C(=O)c3ccsc3)C2)cc1 (stereo not given)	ALR inh 98
Cc1cc(C(=O)CSc2nc(N)cc(N)n2)c(C)n1C1CC1	none
Nc1ccc(-c2nc3cc(N)ccc3o2)cc1	ALR inh 93
N#Cc1nc(-c2ccco2)oc1NCCc1ccccc1	ALR inh 98
COc1cccc(/C=N/NC(=O)c2cccc(N3CCCC3=O)c2)c1	none
Cc1ccccc1NC(=O)CSc1nn2c(=O)c(C)nnc2s1	none
O=C1c2c(O)cc(O)cc2O[C@H](c2ccc(O)cc2)[C@H]1O	ALR inh 87.3
Cc1cccc(NC(=O)CSCC(=O)N=c2sccn2C)c1	none
COc1cccc(C(=O)NC(=S)Nc2ccc3c4c(cccc24)CC3)c1	none
O=C(NNC(=S)NC1CCCCC1)c1ccccc1O	ALR inh 97
CS(=O)(=O)n1nc(OC(=O)c2cccs2)cc1N	HDAC3 inhib 92.6, ALR inh 89.1
CC1(c2nnc(-c3cccc(Cl)c3)o2)CC(c2cccc(Cl)c2)=NO1 (stereo not given)	none
Cc1ccc2nc(-c3cc(N)cc(N)c3)oc2c1	none
Cc1ccc(C)c(NC(=O)CSc2nc3c(c(=O)n2C)SC(C)C3)c1 (stereo not given)	none
N=C1/C(=C/c2ccc(OC(=O)c3ccco3)cc2)C(=O)N=C2SC=CN12	HDAC3 inhib inconclusive, ALR inh 97.7
COc1ccc(O)c(/C=N/Nc2nc3ccccc3[nH]2)c1	ALR inh 98.9
CN(C)CCNc1c(N)c(=O)oc2ccccc12	none
O=c1[nH]n2c(=O)c3c([nH]c2c1N=Nc1cccc(C(F)(F)F)c1)CCCC3	ALR inh 96.6
CC(NC(=O)c1cccnc1)C(c1cccs1)N1CCN(c2ccccc2F)CC1 (stereo not given)	none
O=C(COC(=O)/C=C/c1ccc([N+](=O)[O-])cc1)NCC1CCCO1 (stereo not given)	ALR inh 95
Cc1ccc(-c2ccc(=O)n(CC(=O)NCCN(CC(C)C)CC(C)C)n2)cc1	none
Cc1cccc(-c2nc(CS(=O)CC(=O)NCc3ccco3)c(C)o2)c1 (stereo not given)	ALR inh 98.6
Fc1ccc2c(c1)/C(=N/Nc1ccccn1)CCS2	ALR inh 99
Cc1ccc(C(C)C)c(OCC(=O)c2c(O)c3ccccc3oc2=O)c1	ALR inh 93.8
CC(=O)c1ccc(NC(=O)CSc2nnc(-c3ccco3)c(-c3ccco3)n2)cc1	ALR inh 99
Fc1ccccc1SCc1nnc(-c2ccccc2Br)o1	none
COC(=O)c1ccc(N2NC(=O)/C(=C/c3ccc(-c4ccc(Cl)c(C(=O)O)c4)o3)C2=O)cc1	none (no result: HDAC3 inhib, ALR inh)
COCCn1c(SC(C(=O)Nc2cc(C)ccc2OC)c2ccccc2)nnc1-c1ccc(Cl)cc1 (stereo not given)	ALR inh 99
Cc1cccc(/N=C/c2ccccn2)n1	none
Cc1occc1C(=O)Nc1ccc2c(c1)OCCO2	none
N#CCCN(C(=O)COc1ccc(Cl)cc1Cl)c1ccccc1	none
O=[N+]([O-])c1ccccc1Oc1ccc(S(=O)(=O)N2CCOCC2)cc1	none
CC1CN(C(=O)c2ccccc2Nc2ccc(SC(F)F)cc2)CC(C)O1 (stereo not given)	ALR inh 99
Nc1n[nH]c(N)c1N=Nc1ccc(F)cc1	ALR inh 86
Cc1cc(-c2ccccc2)nc(N/N=C/c2ccc(O)cc2O)n1	none
Cc1nc(NS(=O)(=O)c2ccccc2)sc1NC(=O)Nc1ccccc1	ALR inh 99
COc1ccc(/C=N/NC(=O)c2cccnc2)cc1CSc1ccccn1	ALR inh 99
CCC1(c2ccccc2)NC(=O)N(CC(=O)Nc2ccc(Cl)c(S(=O)(=O)N3CCCCC3)c2)C1=O (stereo not given)	none
Cc1ccc(C(=O)NCC(=O)OC(C)C(=O)Nc2ccc(N(C)C)cc2)cc1C (stereo not given)	ALR inh 99.0
Cn1c(=O)c2c([nH]c(=S)n2CCCc2ccccc2)n(C)c1=O	HDAC3 inhib 41
Cn1cccc1CC(=O)N/N=C\c1ccccc1	none
COCCn1c(SCC(=O)NC2CC2)nnc1-c1ccc(Cl)cc1	none
Cc1cc(C)nc(NCC(O)CNc2ccccc2Cl)n1 (stereo not given)	ALR inh 92
CCOc1ccc(N(CC(=O)Nc2c(C)n(C)n(-c3ccccc3)c2=O)S(=O)(=O)c2cccs2)cc1	none (no result: HDAC3 inhib, ALR inh)
Cc1ncc(CO)c(/C=N/NC(=O)c2cc3c(s2)CCCC3)c1O	none
CCN(CC)c1ccc(NC(=O)c2cccnc2)c(C)c1	ALR inh 96
O=C(O)c1c(-c2ccccc2)oc2ccc(O)cc12	none
O=C(c1ccc(CS(=O)Cc2ccccc2Cl)o1)N1CCN(c2ccccn2)CC1 (stereo not given)	ALR inh 99
O=C(NNC(=S)Nc1ccc(C(=O)O)c(O)c1)c1ccncc1	none (no result: HDAC3 inhib, ALR inh)
O=C(CC1OC(=O)c2ccccc21)Nc1cc(Cl)ccc1N1CCCC1 (stereo not given)	ALR inh 97
COc1ccccc1OCC(=O)NNc1c2ccccc2nc2ccccc12	ALR inh 99
CC(C)c1ccc(NC2CCCN(C(=O)c3n[nH]c4c3CCC4)C2)cc1 (stereo not given)	ALR inh 99
CCN(CC)C(=O)CSc1nnc(COc2cccc(C)c2)n1C	none (no result: GC-B act, NPR1 activator)

Screening results deposited in PubChem BioAssay by several laboratories.
